From PubChem
PI4K2A inh – blocks human PI4K2A kinase activity. purified PI4K2A, ADP-Glo luminescence, 1 h; active compounds read low. activity change, negative = inhibition, % at 76.9 µM. hit rate 0.13% among 420,000. AID 1346378; in the data active means activity change below about -50%;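 further: -100% = wells without enzyme as full effect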
Target sequence (Q9BTU6 whole entry, looked up): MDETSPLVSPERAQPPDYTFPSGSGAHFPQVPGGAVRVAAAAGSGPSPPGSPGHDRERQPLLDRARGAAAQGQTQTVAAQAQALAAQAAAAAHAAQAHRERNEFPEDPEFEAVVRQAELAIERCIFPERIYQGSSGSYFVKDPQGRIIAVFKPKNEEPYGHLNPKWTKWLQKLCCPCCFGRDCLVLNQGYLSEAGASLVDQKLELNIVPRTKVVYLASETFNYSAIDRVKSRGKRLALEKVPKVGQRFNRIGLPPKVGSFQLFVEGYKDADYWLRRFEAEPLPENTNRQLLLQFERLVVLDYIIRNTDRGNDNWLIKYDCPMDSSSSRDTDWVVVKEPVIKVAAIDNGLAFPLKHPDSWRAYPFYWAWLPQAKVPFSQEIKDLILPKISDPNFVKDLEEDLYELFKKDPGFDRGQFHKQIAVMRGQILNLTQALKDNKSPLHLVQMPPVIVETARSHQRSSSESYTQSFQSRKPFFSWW
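ADP-Glo luminescence measured ADP generated by PI4K2A enzyme (4 ug/mL before mixing) with 1.2 mM PI substrate (pre-mix) and 300 microM ATP (pre-mix). Tris pH7.5 buffer with MgCl2, Triton X-100; 1 h reaction at ambient temperature.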
DRD3 agonist – D3 dopamine receptor (human) agonism; D3R DiscoveRx beta-arrestin cells, luminescence, 90 min; max activation, %; hit rate 0.58% among 410,000; AID 652048; in the data active means max activation above about 30%; further: 0% is about no effect
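Agonist-mode cell screen: cells plated at 1500/well and incubated overnight at 37 °C, then exposed to library compounds for 90 min at 37 °C. Detection reagent was added for 30–60 min at room temperature, and luminescence was read.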
LDHA inh – blocks human lactate dehydrogenase A. activity change, % (values are at about 110 or 230 µM). P00338. purified LDHA, NADH/diaphorase-resazurin fluorescence; active compounds read low. hit rate 0.15% among 480,000; in the data active means activity change below about -30%;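 further: plate controls were DMSO wells for no effect and wells without enzyme for full effect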
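Remaining NADH was detected by diaphorase (0.133 mg/mL) converting 37 µM resazurin to fluorescent resorufin, read at 0 and 20 minutes. The preceding 5-minute room-temperature reaction used 2 nM LDHA, 0.2 mM sodium pyruvate and 0.06 mM NADH at pH 7.4.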
DRD3 antagonist – antagonists of human D3 dopamine receptor; P35462; D3R cells, DiscoveRx beta-arrestin luminescence, antagonist mode; active compounds read low; max response, negative = inhibition, %; hit rate 2.5% among 360,000; AID 652054; in the data active means max response below about -50%; further: on the % scale 0 is the no-effect control and ±100 the full control effect
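Cells plated overnight at 1500 cells/well, then exposed to library compounds with dopamine controls for 90 minutes at 37 degrees C. DiscoveRx reagent added for 30–60 minutes at room temperature; luminescence read, quantitative HTS format.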
PI5P4K alpha inh – PI5P4K alpha (human) kinase inhibition; max response, %; AID 652105; hit rate 1.2% among 330,000; PI5P4Kalpha enzyme, ADP-Glo luminescence, 60 min; active compounds read low; P48426; active means max response of -50% or lower; further: value at the top dose of about 77 µM; on the % scale 0 is the no-effect control and ±100 the full control effect
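Reactions run in 0.038 M HEPES pH 7.4, 0.28 mM EGTA, 0.1% CHAPS and 5% DMSO, with PI5P4Kalpha, substrate, compound and 5 microM ATP final, one hour at room temperature. Readout is ADP-Glo luminescence.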
* = called active by the depositor; ? = inconclusive; · = no result given. Shown are actives, neighbours in structure and some others; about 3.3% of the full set was active somewhere.

SMILES	PI4K2A inh	DRD3 agonist	LDHA inh	DRD3 antagonist	PI5P4K alpha inh
Cc1cc(C)c(OCCNCc2ccccc2)c(C)c1	-18.4	-13.2	-13.2	-15.2	-7.4
COc1cc(CN2CCC(C(=O)NC(c3ccccc3)c3ccsc3)CC2)cc(OC)c1 (stereo not given)	-3.7	-19.4	-4.6	?	2.1
CCOc1ccc(/C(O)=C2\C(=O)C(=O)N(CCN(C)C)C2c2cc(OC)ccc2OC)cc1Cl (stereo not given)	1.4	-1.5	-0.7	25.2	1.8
O=C(NCc1cccnc1)/C(=C/c1ccc([N+](=O)[O-])cc1)NC(=O)c1ccccc1	-8.9	31.5*	-8.7	-2.8	0.1
COc1ccc(C(C)NC(=O)C2CCN(CCOc3ccc(Cl)cc3Cl)CC2)cc1OC (stereo not given)	-4.4	-4.0	0.7	-91.9*	-4.4
CC(C)CCN1CCN(Cc2ccoc2)CC1CCO (stereo not given)	3.0	-4.2	-11.5	0.7	5.1
COc1ccccc1C(=O)N1CCC(N2CCN(c3ccccc3)CC2)CC1	0.2	53.3*	-22.6	-18.8	5.2
NC(=O)CC(NSc1ccccc1[N+](=O)[O-])C(=O)O (stereo not given)	-8.2	-22.6	-0.7	1.7	-57.1*
COC(=O)C[C@H]1c2cc(F)ccc2S(=O)(=O)N1c1ccccc1	-1.0	-1.5	-3.3	0.0	9.1
CC(CNC1CCCCC1)OC(=O)c1ccccc1 (stereo not given)	-1.4	-84.2	-8.6	-99.6*	2.7
C=CCN1CCN(C(c2ccccc2)c2nnnn2CCC(C)C)CC1 (stereo not given)	-4.8	-9.9	-0.1	-82.2*	-58.9*
COc1ccc(CCN2C(=O)C3C4C=CC(C3C2=O)C2C(=O)N(CCc3ccc(OC)c(OC)c3)C(=O)C42)cc1OC (stereo not given)	4.6	30.6*	-2.3	-18.5	·
CC(NCCC(c1ccccc1)c1ccccc1O)c1ccccc1 (stereo not given)	·	·	3.1	·	·
O=C1NC[C@H](CCCCN2CCN(Cc3ccccc3)C(=O)C2=O)N(CCC2CCCCC2)C1=O	-2.1	32.7*	-0.1	-26.8	-0.1
Fc1ccccc1N1CCN(Cc2ncc(-c3ccc(Cl)cc3)o2)CC1	·	·	-14.1	·	·
CCOC(=O)c1sc(Nc2cccc(C)c2)nc1C	·	·	3.5	·	·
Cc1ccc(S(=O)(=O)Nc2ccc3c(c2)nc(CCN2CCN(c4ccccn4)CC2)n3C)cc1	-3.3	-0.1	-0.5	-61.2*	-0.8
Cc1c(Cl)ccc2c1NC(=O)[C@]21[C@@H]2C(=O)N(Cc3ccccc3)C(=O)[C@@H]2[C@@H]2CCCN21	-2.9	-3.9	4.5	-5.1	?
COc1ccc(C(c2nnnn2Cc2cccs2)N2CCN(c3ccccc3F)CC2)cc1OC (stereo not given)	-10.7	-0.3	0.6	-81.5*	2.0
CN(C)c1cccc(/C=C2\CC3(OC(=O)c4ccco4)CCCN2C3)c1 (stereo not given)	-2.4	·	·	·	·
O=C(CSc1ncc(-c2ccc(F)cc2)[nH]1)N1CCCCC1	1.7	-1.2	4.6	-58.9*	·
CN1CCN(c2ccc([N+](=O)[O-])c(-n3nc(-c4ccccc4)c4ccccc4c3=O)c2)CC1	0.3	1.6	-6.4	-53.0*	12.4
Cc1ccc(NS(=O)(=O)c2c(C)[nH]c(C)c2C(=O)N2CCCC2)cc1Cl	0.0	-20.9	0.0	-85.8*	-2.6
c1ccc(Cn2nnnc2C(c2cccs2)N2CCc3ccccc3C2)cc1 (stereo not given)	12.6	-11.2	-3.2	-68.5*	·
COc1ccc(CCNc2ccc(C(CC(N)=O)NC(=O)c3ccc(Br)cc3)cc2[N+](=O)[O-])cc1 (stereo not given)	-6.4	-24.1	-16.3	-67.9*	-19.4
SMILES	PI4K2A inh	DRD3 agonist	LDHA inh	DRD3 antagonist	PI5P4K alpha inh
CNC(=O)c1c(I)c(NC(C)=O)c(I)c(C(=O)O)c1I	4.2	·	·	·	·
Cc1nnc(Nc2ccc(Cl)cc2)s1	0.5	4.6	-6.5	9.2	9.2
COC(=O)C1=C(C)N(CCCC(=O)O)C(=O)NC1c1ccc(OC)cc1 (stereo not given)	-0.2	-4.5	-0.2	14.2	-61.9*
CC[C@H](C)[C@H](NC(=O)c1ccc(Cl)cc1)C(=O)OCc1ccc(C(N)=O)cc1	·	·	-15.9	·	·
COC(=O)/C=C/C(=O)Nc1ccc(O)c(Cl)c1	2.2	1.0	7.1	-5.2	-58.9*
COC1=CC(=NCl)C=CC1=NCl	?	-4.8	12.5	13.6	-61.9*
CN1c2ccccc2C(O)=C(C(=S)Nc2ccccc2)S1(=O)=O	1.2	-1.4	3.7	-85.5*	-24.9
CC1CCCC(NC(=O)CSCc2cccs2)C1 (stereo not given)	·	·	1.8	·	·
